In all, about 85,000 compounds went through this assay and about 5,100 (6%) were called active. This is one part of a sample in which actives are shown more often than they occur.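 Rule for the calls: active = viability at or below 40%; inactive = viability above 40%.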
Experiment: proliferation blockers of H69AR lung cancer cells, primary screen, cell-based, human, 86K library (AID 598);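 note: multidrug resistant small cell line overexpressing MRP-1 efflux transporter; 100% = mean luminescence of untreated control wells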
Details: H69AR lung tumor viability, ATP luminescence, 72 h; at 10 µM; hits give low values

| Compound | viability |
| --- | --- |
| O=C(Cc1ccccc1)Nc1c(C(=O)N2CCCCCC2)cnn1-c1ccccc1 | 96.5% (inactive) |
| Clc1ccc(-n2nnnc2-c2cnc(-c3ccccn3)nc2-c2cccs2)cc1 | 18.2% (active) |
| CC(C)Cn1cnc2c1c(=O)n(CC(O)c1ccccc1)c(=O)n2CC(C)C (configuration not stated) | 28% (active) |
| O=C(Nc1ccccc1-c1nnn(CC(=O)N2CCCc3ccccc32)n1)c1cccc(Cl)c1 | 102% (inactive) |
| CC(C)c1ccc(NC(=O)NC2CCCCC2)cc1 | 25.6% (active) |
| CCCOc1ccccc1C1CC(=O)Nc2cc3c(cc21)OCO3 (configuration not stated) | 25.9% (active) |
| CCOC(=O)c1c(NC(C)=O)sc2c(O)c(Br)ccc12 | 94.9% (inactive) |
| CCCCNS(=O)(=O)c1ccc(S(=O)(=O)n2cnc3ccccc32)cc1 | 88.8% (inactive) |
| O=C(c1ccccc1Oc1ccccc1)N1CCN(c2ccc(F)cc2)CC1 | 100% (inactive) |
| CCN1CCN(C(=O)C2(NC(=O)Nc3cccc(F)c3)CCCCC2)CC1 | 90.9% (inactive) |
| CC1=CC(=O)C=CC1(C)C(Cl)(Cl)Cl (configuration not stated) | 105% (inactive) |
| Nc1c(C(=O)NCc2ccccc2)sc2nc3c(cc12)C(=O)CCC3 | 65.5% (inactive) |
| COCCCn1c(SCC(=O)Nc2ccccc2)nnc1-c1ccncc1 | 95.9% (inactive) |
| O=C1N=C(N2CCCC2)S/C1=C\c1cccc(Br)c1 | 36.9% (active) |
| O=C1CSC(c2cccc(F)c2)N1c1ccc(O)cc1 (configuration not stated) | 101% (inactive) |
| CS(=O)(=O)N(CC(O)Cn1c2ccccc2c2ccccc21)c1cccc2ccccc12 (configuration not stated) | 1.71% (active) |
| O=C(C(c1ccccc1)c1ccccc1)N1CCN(CC(O)COc2ccccc2)CC1 (configuration not stated) | 27.1% (active) |
| COc1ccc(C(=O)n2nc(-c3ccc(C)cc3)nc2N)cc1OC | 22% (active) |
| CCOC(=O)c1c(C)oc2cc(Br)c(OCC(N)=O)cc12 | 80.2% (inactive) |
| CC(=O)Nc1ccc(S(=O)(=O)N2CCN(C(=O)c3ccccc3F)CC2)cc1 | 85.2% (inactive) |
| O=C(CN1CCN(C(=O)c2ccco2)CC1)Nc1ccc(Cl)c(C(F)(F)F)c1 | 19.9% (active) |
| CCCNC(=O)c1ccc(Cl)c(Cl)c1 | 96% (inactive) |
| COc1ccccc1NC1=NC(c2ccc(Cl)cc2)N=C(N)N1 (configuration not stated) | 19.5% (active) |
| Cn1cc(S(=O)(=O)N2CCN(c3ccc(F)cc3)CC2)c(=O)n(C)c1=O | 91.4% (inactive) |
| O=C(CSc1nnc(-c2cccs2)n1-c1ccccc1)N1CCN(C(=O)c2ccco2)CC1 | 81.3% (inactive) |

| Compound | viability |
| --- | --- |
| CCOC(=O)c1sc(=S)n2c1[nH]c(=O)c1ccc(C(=O)OC)cc12 | 36.7% (active) |
| Cn1c(Cc2cccc3ccccc23)nnc1SCC(=O)N1CCN(c2cccc(Cl)c2)CC1 | 38.5% (active) |
| O=S(=O)(NN=C1CCCCCCC1)c1ccc(Br)cc1 | 88.9% (inactive) |
| CCN1CCN(Cc2c(O)ccc3c(=O)c(-c4ccc(OC)c(OC)c4)c(C(F)(F)F)oc23)CC1 | 104% (inactive) |
| Nc1c(-c2ccc(F)cc2)cnn1C1CCS(=O)(=O)C1 (configuration not stated) | 98% (inactive) |
| COc1ccc(-c2nc3ccccc3n2CCC(C)C)cc1OC | 28.8% (active) |
| Cc1nnc(SC(C)C(=O)Nc2ccc(S(=O)(=O)NC3CCCCC3)cc2)s1 (configuration not stated) | 90.2% (inactive) |
| Cc1ccc(C)c(N2C(=O)CS/C2=N\NC(=O)c2ccccc2Cl)c1 | 101% (inactive) |
| Cc1cccc(OCCCC(=O)Nc2ccc(S(=O)(=O)N3CCCC3)cc2)c1 | 89.2% (inactive) |
| Cc1ccc(-n2nc3cc(C)c(NC(=O)c4cccnc4)cc3n2)cc1 | 82% (inactive) |
| CCCOn1c(-n2nc(C)cc2C)nc2ccccc2c1=O | 93.8% (inactive) |
| O=C(Oc1ccccc1C(=S)N1CCCCC1)c1cc([N+](=O)[O-])cc([N+](=O)[O-])c1 | 94.3% (inactive) |
| CCCSc1nc2c(c(=O)[nH]c(=O)n2C)n1CCc1ccccc1 | 74% (inactive) |
| O=C1Nc2ccccc2C12Nc1ccccc1S2 (configuration not stated) | 85.7% (inactive) |
| COCc1nc2ccccc2n1Cc1ccccc1Br | 98.2% (inactive) |
| CCOc1cc(-c2cc(-c3ccc(OC)cc3)nc(N)c2C#N)ccc1O | 51% (inactive) |
| CCCC(=O)N1c2ccccc2NC2=C(C(=O)CCC2)C1c1ccc(F)cc1 (configuration not stated) | 92.9% (inactive) |
| O=C(CN(c1ccccc1)S(=O)(=O)c1ccc(Cl)cc1)Nc1ccccc1C(=O)N1CCCC1 | 84.3% (inactive) |
| O=C(Nc1cc(N2CCOCC2)ncn1)NC1(C(F)(F)F)Oc2ccc(Cl)cc2O1 (configuration not stated) | 29.6% (active) |
| CC(C)Oc1ccc(Oc2ccc(C(F)(F)F)cn2)cc1 | 98.7% (inactive) |
| CC1CN(S(=O)(=O)c2ccccc2)C(C)CN1S(=O)(=O)c1ccccc1 (configuration not stated) | 101% (inactive) |
| COCCNC(=O)COc1ccc(C)c(C)c1 | 86% (inactive) |
| Cc1cc(NC(=O)CS(=O)(=O)c2cn(C)c3ccccc23)no1 | 78.6% (inactive) |
| O=C1CCCCC(=O)c2ccccc2N1 | 102% (inactive) |
| CCCNC(=S)N1CCC(NC(=O)C23CC4CC(CC(C4)C2)C3)CC1 | 101% (inactive) |

| Compound | viability |
| --- | --- |
| COc1ccc(-n2c(C)csc2=S)cc1 | 86.6% (inactive) |
| O=C(COc1ccc(S(=O)(=O)NCc2ccccc2)cc1)N1CCOCC1 | 97.4% (inactive) |
| O=[N+]([O-])c1ccc(Oc2ccc(F)cc2Br)c2ccncc12 | 17.6% (active) |
| CC1(C)CCc2nc(SCc3ccccc3)c(C#N)cc2C1 | 81.4% (inactive) |
| CCOC(=O)N1CCC(N(CCOC)C(=O)Nc2ccc(C)c(C)c2)CC1 | 44.7% (inactive) |
| CC(C)Cc1nc(N2CCOCC2)c(C#N)c2c1CCC2 | 89.6% (inactive) |
| Cc1ccc(N(Cc2ccc(C(=O)Nc3ccccc3C(=O)NCc3ccco3)cc2)S(C)(=O)=O)cc1C | 79.5% (inactive) |
| Cc1ccccc1NC(=O)c1cnn(-c2ccccc2)c1NC(=O)c1ccco1 | 84.4% (inactive) |
| COc1ccc(N2CCN(C(=O)CSc3ncnc4c3cnn4-c3ccc(OC)cc3)CC2)cc1 | 89.9% (inactive) |
| O=C(CSc1c2c(nc3ccc(Cl)cc13)CCCC2)NCc1ccco1 | 7.34% (active) |
| CCn1nc(C)c(NC(=O)/C=C/c2ccc(OC)c(COc3ccc(Br)cc3)c2)c1C | 28.8% (active) |
| OC(C#CCN1CCOCC1)(c1ccccc1)C1CCCCC1 (configuration not stated) | 79.2% (inactive) |
| COc1ccccc1N1CC(O)=C(c2nc3ccccc3s2)C1=N | 31.6% (active) |
| O=C(COc1ccc2ccccc2c1)N1CCN(C(=O)c2cccs2)CC1 | 74% (inactive) |
| O=C(NCc1ccco1)c1ccc(Cn2c(=O)c3sccc3n(Cc3ccc(F)cc3)c2=O)cc1 | 82.3% (inactive) |
| COc1cc2c(cc1OC)C(C(C)C)=NC(C)(C)C2 | 88.9% (inactive) |
| CCn1cc(C(=O)NC2CCCCCC2)c(=O)c2cc(S(=O)(=O)N3CCCCC3)ccc21 | 30.1% (active) |
| Cc1cc(N2CCN(S(=O)(=O)c3ccc(C)c(C)c3)CC2)c2ccccc2n1 | 66.8% (inactive) |
| CN(C)S(=O)(=O)c1ccc(N2CCCC2)c(C(=O)NCc2ccccc2)c1 | 83.6% (inactive) |
| CCc1c(C)sc(NC(=O)c2cccs2)c1C(N)=O | 99.7% (inactive) |
| O=C(CN1CCCCC1)N1c2ccccc2Sc2ccc(C(F)(F)F)cc21 | 86.8% (inactive) |
| Clc1ccc(COn2c(-c3ccc(Cl)cc3Cl)nc3ncccc32)cc1 | 56.5% (inactive) |
| Cc1ccc(NC(=O)Nc2ccc3oc(C)nc3c2)cc1 | 74.5% (inactive) |
| CC(=O)c1cc2c(cc1NC(=O)CN1CCCCCC1)OCO2 | 79.5% (inactive) |
| Cc1c(Br)cc(C(=O)N2CCCCCC2)c(C)c1C | 85.9% (inactive) |

| Compound | viability |
| --- | --- |
| COc1ccc(C2C(C(C)=O)=C(O)C(=O)N2c2nccs2)cc1 (configuration not stated) | 106% (inactive) |
| CCOc1cc(/C=N/O)cc(Br)c1OC | 90.5% (inactive) |
| COc1nc(NC2CCCCC2)nc(N2CCCCCC2)n1 | 61.9% (inactive) |
| Cc1nnc(SCC(=O)NCc2cccs2)[nH]c1=O | 91.8% (inactive) |
| c1ccc(-n2nc3ccccc3n2)cc1 | 96% (inactive) |
| COc1ccccc1NC(=O)CSc1nc2sc(C)c(C)c2c(=O)n1Cc1ccco1 | 58.9% (inactive) |
| COC(=O)c1c(NC(=O)CSc2nncs2)sc2c1CCCCC2 | 50.8% (inactive) |
| CCCCOc1ccc(Cl)cc1CSc1nncn1N | 94% (inactive) |
| COc1ccc(Nc2ncc(C(=O)N3CCN(c4ccccc4OC)CC3)c3ccccc23)cc1 | 80.8% (inactive) |
| O=C(Nc1ccccc1)c1ccc2c(c1)OCO2 | 82.3% (inactive) |
| COc1ccc(/C=C/C(=O)Nc2c(C)nn(C)c2C)cc1COc1ccc(Br)cc1 | 57.5% (inactive) |
| c1ccc(Nc2nc(N3CCOCC3)c3ccccc3n2)cc1 | 95.8% (inactive) |
| CC(=NCc1ccco1)c1c(C(F)(F)F)[nH]n(-c2nc3ccccc3s2)c1=O | 63.2% (inactive) |
| Cc1ccccc1OCCC(=O)Nc1c(C)n(C)n(-c2ccccc2)c1=O | 91% (inactive) |
| CCOC(=O)c1sc(=S)n(-c2cccc(OC)c2)c1N | 97.3% (inactive) |
| Cc1[nH]n(-c2cccc(Cl)c2)c(=O)c1/C=N/n1c(C)nc2ccccc2c1=O | 29.1% (active) |
| Cc1ccc(S(=O)(=O)/N=C(\CN2CCOCC2)N2CCOCC2)cc1 | 96.2% (inactive) |
| OC(COc1cccc(OCC(O)CN2CCCC2)c1)CN1CCCC1 (configuration not stated) | 99.3% (inactive) |
| OCCCN1c2ccccc2Nc2nnc(-c3ccccc3)cc21 | 39.4% (active) |
| Cc1cccc(-n2c(O)c(C=Nc3ccccc3N)c(=O)[nH]c2=O)c1 | 10% (active) |
| C=CCn1c(N)c(C(=O)OCC(C)C)c2nc3ccccc3nc21 | 93.2% (inactive) |
| O=C(CSC1=Nc2ccccc2C2=NC(CC(=O)NCc3ccco3)C(=O)N12)NCc1ccco1 (configuration not stated) | 85.9% (inactive) |

Source: PubChem BioAssay AID598 (SRMLSC, 2007)
